This is part of a sample that, as a whole, favours compounds with a hit. Of some 83,000 tested, about 20% had one in any assay.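 A percent growth of 40 corresponds to 60% growth inhibition; 0 means no net growth; -100 means all cells died. Active threshold: below 10.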 Values without a mark were called inactive. Activity calls are given as the source filed them.

Data on 35 molecules can be found in PubChem BioAssay (NCI).

Common to all, as to assay: NCI-60 one-dose screen, 48 h (100 = growth as untreated, 0 = no growth, -100 = all killed)
Conditions in all cases: 10 µM unless noted

Test [1] deals with T-47D breast.
Test [2] concerns BT-549 breast.
For test [3], the system named is MDA-MB-435 melanoma.
For test [4], the system named is MCF7 breast.
In test [5] the test system is HCT-116 colon.
Test [6] has as its system HCC-2998 colon.
In test [7] the test system is KM12 colon.
Test [8] relates to SW-620 colon.

`[N-]=[N+]=NCc1cccc(/C(O)=C/C(=O)C(=O)O)c1`: the growth is 86.6% in test [1]; 113% in test [2]; 140% in test [3]; 98.6% in test [4]; 91.3% in test [5]; 88.5% in test [6]. Also, the growth in test [7] is 97.4%.

In the case of `c1ccc2nc(N/N=C3\CCCCC3C3CCCCC3)ccc2c1` (stereo not given), the growth is 40.4% in test [1]; 78.8% in test [3]; 44.2% in test [8]; 58.1% in test [4]; 6.79% (active) in test [5]; 64.2% in test [6]. Also, the growth in test [7] was 38.4%.

Take `CCOC(=O)C(Br)=P(c1ccccc1)(c1ccccc1)c1ccccc1`: the growth was 97.7% in test [1]; 98.6% in test [3]; 105% in test [8]; 111% in test [4]; 110% in test [5]; 109% in test [6]. The growth in test [7] is 112%.

For the molecule `COc1cc(/C=C/c2cc(/C=C/c3ccc(O)c(OC)c3)n(C(=O)Cc3ccccc3)n2)ccc1O`, the growth in test [1] is -7.75% (active); in test [3], -10.2% (active); in test [8], 4.63% (active); in test [4], -0.783% (active); in test [5], 1.23% (active); in test [6], 17.2%. Also, the growth in test [7] was 9.39% (active).

In the case of `C/C(=C\CCc1ccsc1)CC/C=C(\C)CCCN1CCSCC1`, the growth in test [1] was 70.1%; in test [2], 97.1%; in test [3], 85.9%; in test [4] it was 90.9%; in test [5], 77.7%; in test [6], 96.4%. The growth in test [7] was 84.3%.

`O=C1OC(Oc2ccccc2)(c2ccccc2)c2ccccc21` (stereo not given): the growth in test [1] is 100%; in test [3] it was 102%; in test [8], 106%; in test [4], 117%; in test [5] it was 102%; in test [6] it was 104%. Moreover, the growth in test [7] was 93.3%.

`O=C(NN1C(=O)c2cc(C(=O)O)c(C(=O)O)cc2C1=O)c1ccncc1`: the growth was 102% in test [1]; 103% in test [2]; 114% in test [3]; 98.3% in test [4]; 106% in test [5]; 103% in test [6]. In addition, the growth in test [7] was 111%.

As to `CNNc1ncnc2c1cnn2-c1ccc(S(N)(=O)=O)cc1`, the growth in test [1] was 98.2%; in test [2], 109%; in test [3] it was 114%; in test [4] it was 104%; in test [5], 100%; in test [6], 99.3%. The growth in test [7] was 91.9%.

For the molecule `COc1ccc2[nH]c(=O)c(CNc3ccc(Nc4nccc(-c5ccc(Cl)cc5)n4)cc3)cc2c1`, the growth in test [1] was 65.9%; in test [2] it was 104%; in test [3] it was 104%; in test [4] it was 71.8%; in test [5], 91.1%; in test [6], 106%. Moreover, the growth in test [7] is 85.4%.

In the case of `COc1ccc(-c2cc(-c3cccnc3)nc3sc(C(=O)Nc4ccccc4)c(N)c23)cc1OC`, the growth in test [1] was 55.8%; in test [3] it was 76.1%; in test [8], 85.5%; in test [4], 65.4%; in test [5], 50.5%; in test [6], 80.3%. Besides, the growth in test [7] was 61.3%.

For `COc1cc(/C=C/c2cc(/C=C/c3ccc(O)c(OC)c3)n(C(=O)c3ccc(Cl)cc3)n2)ccc1O`, the growth in test [1] is 11.2%; in test [3], -45.2% (active); in test [8], 16.4%; in test [4] it was 20.1%; in test [5] it was 0.953% (active); in test [6], 52%. In addition, the growth in test [7] was 10.8%.

As to `COc1ccc(-n2cnc3cc(C(=O)N4CCCCC4)ccc32)cc1`, the growth is 91% in test [1]; 102% in test [3]; 104% in test [8]; 103% in test [4]; 98.3% in test [5]; 104% in test [6]. Moreover, in test [7], the growth was 107%.

Turning to `NC(=O)NS(=O)(=O)c1ccc(N2N=C(C(F)(F)F)CC2c2cc(C(F)(F)F)cc(C(F)(F)F)c2)cc1` (stereo not given), the growth in test [1] was 72.4%; in test [2], 98%; in test [3] it was 40%; in test [4] it was 49.7%; in test [5] it was 55.9%; in test [6], 88.2%. Further, the growth in test [7] is 71%.

For the molecule `Nc1nc2c(nnn2Cc2ccc(Cl)c(Cl)c2)c(=O)[nH]1`, the growth in test [1] is 84.3%; in test [2], 99.4%; in test [8] it was 99.9%; in test [4], 93.7%; in test [5], 104%; in test [6] it was 116%. Also, the growth in test [7] is 90.2%.

Take `COc1ccc(NC(=O)c2ccc(-c3ccccc3)cc2)c(C(N)=O)c1`: the growth in test [1] is 88.6%; in test [3], 98.5%; in test [8] it was 110%; in test [4], 96.6%; in test [5], 106%; in test [6], 102%. In addition, the growth in test [7] is 99.2%.

For `CCSc1nc(Nc2ccc(S(=O)(=O)Nc3ccon3)cc2)c(C#N)c(-c2cccc(Br)c2)n1`, the growth in test [1] is 81%; in test [3], 102%; in test [8], 110%; in test [4], 79.2%; in test [5], 85%; in test [6] it was 106%. For the same molecule, the growth in test [7] was 95.1%.

For `COc1cc(/C=C\C(C)=N\Nc2ccccc2)ccc1O`, the growth in test [1] was 68%; in test [2] it was 102%; in test [3] it was 69.7%; in test [4], 82.4%; in test [5], 91.4%; in test [7], 52.8%.

With `COc1ccc2c(c1)CC[C@@H]1[C@@H]2CC[C@]2(C)[C@@H](O)C(=O)C[C@@H]12`, the growth is 106% in test [1]; 103% in test [2]; 102% in test [3]; 129% in test [4]; 99.7% in test [5]; 110% in test [7].

Regarding `COc1cccc(C=Nc2cc(C(C)C)c(O)cc2C)c1O`, the growth in test [1] is 51.7%; in test [2] it was 101%; in test [8], 105%; in test [4], 92.5%; in test [5], 99.1%; in test [6] it was 115%. Besides, the growth in test [7] was 109%.

For `COc1ccc(C(=O)/C=C/c2cccc(Nc3ccnc4cc(Cl)ccc34)c2)cc1`, the growth is 15.7% in test [1]; 28.1% in test [3]; 19% in test [8]; 23.4% in test [4]; 9.57% (active) in test [5]; 68.8% in test [6]. In addition, the growth in test [7] is 53%.

As to `COP(=O)(OC)C(c1ccc(O)cc1)(c1ccc(O)cc1)c1ccc(O)cc1`, the growth is 104% in test [1]; 118% in test [3]; 97.3% in test [8]; 109% in test [4]; 82.7% in test [5]; 127% in test [6]. Besides, the growth in test [7] was 113%.

On to `CCc1nn2c(-c3ccc(Cl)cc3C)c(-c3cc(OC)c(OC)c(OC)c3)nc2s1`, for which the growth is 58.8% in test [1]; 81.3% in test [3]; 82.5% in test [8]; 50.7% in test [4]; 60.5% in test [5]; 86.3% in test [6]. Besides, the growth in test [7] is 89%.

Consider `CCN(CC)CCOCC[C@H]1CC[C@H]2[C@@H]3[C@H](C)Cc4cc(OS(N)(=O)=O)ccc4[C@H]3CC[C@]12C`, for which the growth was -46.4% (active) in test [1]; -53.4% (active) in test [2]; -63.7% (active) in test [3]; -63.1% (active) in test [4]; -98.4% (active) in test [5]; -80.8% (active) in test [7].

Consider `Nc1ccc(Oc2c(F)c(F)c(Oc3ccc(N)cc3)c(F)c2F)cc1`, for which the growth is 91.8% in test [1]; 104% in test [3]; 102% in test [8]; 129% in test [4]; 81.5% in test [5]; 73.1% in test [6]. Further, the growth in test [7] is 110%.

Regarding `COc1ccc(/C=C/C(=O)c2cccc(NS(C)(=O)=O)c2)cc1`, the growth was 70.6% in test [1]; 105% in test [2]; 90% in test [3]; 50.4% in test [4]; 21% in test [5]; 111% in test [6]. Further, the growth in test [7] is 38.5%.

Turning to `Cc1cnc2nc(-c3ccc(N(C)C)cc3)cn2c1`, the growth is 89.8% in test [1]; 96.3% in test [3]; 116% in test [8]; 92.1% in test [4]; 97.2% in test [5]; 111% in test [6]. Further, the growth in test [7] was 104%.

Consider `COc1ccc([N+](=O)[O-])c(S(=O)(=O)c2ccc(Cl)cc2)n1`, for which the growth is 65.2% in test [1]; 40.9% in test [3]; 14.4% in test [8]; 18.1% in test [4]; 20.9% in test [5]; 104% in test [6]. Moreover, the growth in test [7] is 97.7%.

With `CC(C)Cn1cnc2c(NCn3nc(-c4cc(Cl)cc(Cl)c4Cl)n(/N=C/c4ccc(Cl)cc4)c3=S)nc3ccccc3c21`, the growth is 71.3% in test [1]; 92.3% in test [2]; 110% in test [3]; 97.2% in test [4]; 66.1% in test [5]; 80.6% in test [6]. Further, in test [7], the growth was 96.6%.

As to `O=C(c1ccc(Cl)cc1)c1ccc(Cl)cc1`, the growth is 101% in test [1]; 107% in test [3]; 103% in test [8]; 104% in test [4]; 110% in test [5]; 96.7% in test [6]. In test [7], the growth is 110%.

With `O=c1sc2ncnc3ncn1c32`, the growth in test [1] is 34.5%; in test [3] it was 29.5%; in test [8] it was 73.1%; in test [4], 22.4%; in test [5], 50.9%; in test [6] it was 79.5%. Also, the growth in test [7] is 70%.

For `CCOc1nc(-c2ccco2)n2nc(-c3ccco3)cc2n1`, the growth in test [1] was 84%; in test [3], 114%; in test [8], 107%; in test [4], 39.8%; in test [5] it was 108%; in test [6], 123%. Also, the growth in test [7] is 91.7%.

As for `CCOC(CNCc1cc(C)c2[nH]c3ccccc3c2c1C)OCC`, the growth in test [1] is 84.9%; in test [3], 92.3%; in test [8], 95.1%; in test [4], 81.3%; in test [5] it was 53.5%; in test [6] it was 45.1%. The growth in test [7] is 94.4%.

Turning to `CCCCCCCCCCCCC1CCCC(C)C1` (stereo not given), the growth in test [1] is 96.4%; in test [3], 104%; in test [8], 101%; in test [4] it was 93.6%; in test [5] it was 94.9%; in test [7] it was 91.3%.

On to `Nc1c(C(=O)Nc2cccc(Cl)c2)sc2nc3c(cc12)C(O)CCC3` (stereo not given), for which the growth was 52.3% in test [1]; -37.5% (active) in test [3]; 17.8% in test [4]; 19.1% in test [5]; 24.9% in test [6]; 26.9% in test [7].

For the molecule `Oc1c(N=Nc2nn[nH]n2)ccc2ccccc12`, the growth was 97.7% in test [1]; 67.7% in test [3]; 101% in test [8]; 73.7% in test [4]; 76.5% in test [5]; 103% in test [6]. In test [7], the growth is 80.1%.
